From PubChem BioAssay (NCATS)
Records with an inconclusive call do not appear. Calls of active or inactive are those of the source. The call rests on the fitted dose curve; in most records, active means well fitted curve in the direction sought with a large enough effect; inconclusive means small, poorly fitted or top-dose-only effect, or another doubt; inactive means no such curve, though single readings can be large; an effect the other way counts as inactive or inconclusive.

How the values were obtained:
[1] = Quantitative High-Throughput drug screen in 47 multiple myeloma cell lines against the NCATS MIPE library collection: H1112_PLB cell viability assay (AID 1918967; further: nearly all actives have a fitted effect of over 30% in size; further: potency means the concentration at half of the fitted maximal effect)
Method in brief: (§1)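 Luminescent ATP measurement with CellTiter-Glo gives viability, scaled between DMSO-only wells (100%) and media-only wells (0%). Cells, 500 per well, faced library compounds for 48 hours at 37C.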

[2] = Quantitative High-Throughput drug screen in 47 multiple myeloma cell lines against the NCATS MIPE library collection: Karpas25_ECACC cell viability assay (AID 1918968; further: nearly all actives have a fitted effect of over 35% in size; further: potency means the concentration at half of the fitted maximal effect)
Method in brief: as §1

[3] = Quantitative High-Throughput drug screen in 47 multiple myeloma cell lines against the NCATS MIPE library collection: KMS12BM_JCRB cell viability assay (AID 1918971); further: nearly all actives have a fitted effect of over 35% in size; further: potency means the concentration at half of the fitted maximal effect
Method in brief: (§2)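 Inhibition of cell viability is measured here. Each line was plated at 500 cells per well, treated with MIPE 4.0 drugs, kept 48 hours at 37C, then assayed for ATP content by CellTiter-Glo luminescence.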

[4] = Quantitative High-Throughput drug screen in 47 multiple myeloma cell lines against the NCATS MIPE library collection: KMS12PE_JCRB cell viability assay (AID 1918972); further: nearly all actives have a fitted effect of over 30% in size; further: potency means the concentration at half of the fitted maximal effect
Method in brief: as §2

[5] = Quantitative High-Throughput drug screen in 47 multiple myeloma cell lines against the NCATS MIPE library collection: NCIH929_DSMZ cell viability assay (AID 1918978); further: nearly all actives have a fitted effect of over 35% in size; further: potency means the concentration at half of the fitted maximal effect
Method in brief: (§3)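 ATP-based luminescence (CellTiter-Glo, 5 min RT incubation) quantified surviving cells following two days' treatment with MIPE 4.0 agents at 37 °C, 5% CO2.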

[6] = Quantitative High-Throughput drug screen in 47 multiple myeloma cell lines against the NCATS MIPE library collection: OCIMY1_PLB cell viability assay (AID 1918979); further: nearly all actives have a fitted effect of over 35% in size
Method in brief: as §3

[7] = Quantitative High-Throughput drug screen in 47 multiple myeloma cell lines against the NCATS MIPE library collection: LP1_DSMZ cell viability assay (AID 1918982); further: nearly all actives have a fitted effect of over 35% in size; further: potency means the concentration at half of the fitted maximal effect
Method in brief: as §3

[8] = Quantitative High-Throughput drug screen in 47 multiple myeloma cell lines against the NCATS MIPE library collection: KMS28PE_JCRB cell viability assay (AID 1918983); further: nearly all actives have a fitted effect of over 35% in size; further: potency means the concentration at half of the fitted maximal effect
Method in brief: as §3

[9] = Quantitative High-Throughput drug screen in 47 multiple myeloma cell lines against the NCATS MIPE library collection: L363_DSMZ cell viability assay (AID 1918984); conditions: L363 myeloma viability, CellTiter-Glo ATP luminescence, 48 h; viability (% of control): at 45.8 µM (top of the series); further: nearly all actives have a fitted effect of over 40% in size; further: potency means the concentration at half of the fitted maximal effect
Method in brief: as §3

[10] = Quantitative High-Throughput drug screen in 47 multiple myeloma cell lines against the NCATS MIPE library collection: KMS34_JCRB cell viability assay (AID 1918985); further: nearly all actives have a fitted effect of over 40% in size
Method in brief: as §3

[11] = Quantitative High-Throughput drug screen in 47 multiple myeloma cell lines against the NCATS MIPE library collection: MM1S_ATCC cell viability assay (AID 1918980); further: nearly all actives have a fitted effect of over 45% in size; further: potency means the concentration at half of the fitted maximal effect
Method in brief: as §3

[12] = Quantitative High-Throughput drug screen in 47 multiple myeloma cell lines against the NCATS MIPE library collection: MM1R_ATCC cell viability assay (AID 1918981); further: nearly all actives have a fitted effect of over 35% in size
Method in brief: as §3

[13] = Quantitative High-Throughput drug screen in 47 multiple myeloma cell lines against the NCATS MIPE library collection: KMS27_JCRB cell viability assay (AID 1918970); conditions: KMS27 myeloma cells, CellTiter-Glo ATP viability, 48 h; viability (% of DMSO): at 45.8 µM (top of the series); further: nearly all actives have a fitted effect of over 30% in size; further: potency means the concentration at half of the fitted maximal effect
Method in brief: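 Viability inhibition screen, 48 h compound exposure, luminescent ATP read-out.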

[14] = Quantitative High-Throughput drug screen in 47 multiple myeloma cell lines against the NCATS MIPE library collection: KMS26_JCRB cell viability assay (AID 1918975); further: nearly all actives have a fitted effect of over 45% in size; further: potency means the concentration at half of the fitted maximal effect
Method in brief: as §2

[15] = Quantitative High-Throughput drug screen in 47 multiple myeloma cell lines against the NCATS MIPE library collection: MMM1_PLB cell viability assay (AID 1918976)
Method in brief: as §3

[16] = Quantitative High-Throughput drug screen in 47 multiple myeloma cell lines against the NCATS MIPE library collection: MOLP8_DSMZ cell viability assay (AID 1918977); further: nearly all actives have a fitted effect of over 45% in size; further: potency means the concentration at half of the fitted maximal effect
Method in brief: as §3

[17] = Quantitative High-Throughput drug screen in 47 multiple myeloma cell lines against the NCATS MIPE library collection: KMS20_JCRB cell viability assay (AID 1918973); further: potency means the concentration at half of the fitted maximal effect; nearly all actives have a fitted effect of over 45% in size
Method in brief: as §1

Measured: Potency

Fc1ccc(C(c2ccc(F)cc2)N2CCN(CC=Cc3ccccc3)CC2)cc1
inactive: [1] | [2] | [3] | [4] | [6] | [8] | [9] | [10]
active: [5] 18.7 µM | [7] 16.6 µM

COc1cc(CNC(=O)CCCCC=CC(C)C)ccc1O
active: [5] 18.7 µM
inactive: [1] | [2] | [3] | [6] | [11] | [12] | [7]

CCCC1OC2C[C@@H]3[C@H]4CCC5=CC(=O)C=C[C@]5(C)[C@H]4C(O)C[C@]3(C)[C@]2(C(=O)CO)O1 (some centres not stated)
active: [2] 0.0132 µM | [3] 20.9 µM | [15] 0.0066 µM | [5] 0.296 µM | [7] 0.0066 µM | [8] 20.9 µM | [9] 0.0662 µM
inactive: [1] | [13] | [14] | [6]

O=C1CN2Cc3c(ccc(Cl)c3Cl)N=C2N1
active: [1] 29.6 µM | [2] 26.4 µM | [13] 0.296 µM | [3] 23.5 µM | [15] 23.5 µM | [11] 18.7 µM | [8] 23.5 µM
inactive: [4] | [6] | [9]

Cn1cc(-c2ccc3nnc(Sc4ccc5ncccc5c4)n3n2)cn1
active: [15] 16.6 µM | [11] 4.18 µM | [7] 0.001 µM
inactive: [1] | [6]

OC[C@H]1O[C@@H](OCCc2ccc(O)cc2)[C@H](O)[C@@H](O)[C@H]1O
inactive: [13] | [3] | [4] | [16] | [6] | [7] | [9]
active: [11] 20.9 µM

O=C(Nc1cccc(C(F)(F)F)c1)Nc1cc(S(=O)(=O)NC2CC2)ccc1-c1ccsc1
inactive: [6]
active: [2] 26.4 µM | [14] 16.6 µM | [15] 18.7 µM | [16] 4.18 µM | [5] 23.5 µM | [11] 20.9 µM

CCC(=O)NCC[C@@H]1CCc2ccc3c(c21)CCO3
active: [2] 13.2 µM | [14] 6.62 µM | [15] 0.59 µM | [11] 1.48 µM
inactive: [13] | [3] | [4] | [12]

CCCCC(F)(F)[C@@]1(O)CC[C@H]2[C@H](CC(=O)[C@@H]2CCCCCCC(=O)O)O1
inactive: [1] | [4] | [14] | [5] | [6] | [12] | [7] | [8] | [9]
active: [17] 0.418 µM

CO[C@H]1/C=C\O[C@@]2(C)Oc3c(C)c(O)c4c(O)c(c5c(nc6cc(C)ccn65)c4c3C2=O)NC(=O)C(C)=CC=C[C@H](C)[C@H](O)[C@@H](C)[C@@H](O)[C@@H](C)[C@H](OC(C)=O)[C@H]1C
active: [13] 18.7 µM | [4] 11.8 µM | [14] 8.33 µM | [15] 0.0148 µM | [9] 20.9 µM
inactive: [1] | [6] | [7]

CC1=C(C(=O)Nc2cc3cn[nH]c3cc2F)C(c2ccc(C(F)(F)F)cc2)CC(=O)N1 (configuration not stated)
not listed: [2] | [3] | [4] | [11] | [13] | [15] | [17]
inactive: all other assays above

OC[C@H]1O[C@@H](Oc2ccc(O)cc2)[C@H](O)[C@@H](O)[C@H]1O
inactive: [2] | [14] | [16] | [12] | [7] | [8] | [9] | [10]

CN1c2ccccc2C(=O)N2CCc3c([nH]c4ccccc34)C21 (configuration not stated)
inactive: [13] | [4] | [12] | [7] | [8]
active: [2] 23.5 µM | [11] 10.5 µM

C[C@H](c1ccc(F)cc1CCCC(=O)O)N(c1cc(F)ccc1F)S(=O)(=O)c1ccc(Cl)cc1
inactive: [4] | [6]
active: [2] 20.9 µM | [3] 1.48 µM | [14] 0.743 µM | [5] 6.62 µM | [11] 10.5 µM
